# Source: PubChem BioAssay
# Calls of active or inactive are those of the source. Unless noted, no rule for the calls is given here.
# What was measured:
# [1] = liver-stage malaria parasite load reduction – cell-based, known kinase inhibitor set, luminescence, hepatoma host viability (AID 624392); details: Plasmodium liver stage in hepatoma cells, luciferase luminescence, concentration not given here; liver cell % of control: measured here: host liver cell viability; parasite % of control: stronger effect = lower value;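 also: infected cells incubated roughly two days before readout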
# [2] = altered dexamethasone sensitivity, NF-kB reporter, cell-based, luciferase, IL-1B stimulus (AID 624486); details: IL-1B + dexamethasone, luminescence; percent of negative control (+Dex): actives lie on both sides, concentration not given here; z-score: measured here: IL-1B alone, no Dex;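 as to percent of negative control (+Dex): 100% = mean signal of vehicle control wells on the plate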
# [3] = C. elegans survival during P. aeruginosa infection – whole organism (AID 651566);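 also: tested at 14 µM; sign flipped so higher z means a lower ratio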; details: C. elegans killed by P. aeruginosa, survival ratio
# [4] = pro-inflammatory signaling induction in mouse macrophages – cell-based, murine, luminescence (AID 652131); details: murine macrophage pro-inflammatory reporter, stronger effect = higher value
# [5] = target: Cellular tumor antigen p53 (Homo sapiens) (UniProt P04637); test: GFP-p53 level modulators in HPV16+ cells – imaging, known kinase inhibitor set, EGFP/DsRed ratio (AID 1053116); details: GFP-p53 stability, stronger effect = higher value; EGFP object count: measured here: GFP-p53 positive objects count;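 also: cells exposed to compounds for 24 h at 37 °C before reading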
# Chain of Cellular tumor antigen p53 (Homo sapiens) (P04637 whole entry, looked up): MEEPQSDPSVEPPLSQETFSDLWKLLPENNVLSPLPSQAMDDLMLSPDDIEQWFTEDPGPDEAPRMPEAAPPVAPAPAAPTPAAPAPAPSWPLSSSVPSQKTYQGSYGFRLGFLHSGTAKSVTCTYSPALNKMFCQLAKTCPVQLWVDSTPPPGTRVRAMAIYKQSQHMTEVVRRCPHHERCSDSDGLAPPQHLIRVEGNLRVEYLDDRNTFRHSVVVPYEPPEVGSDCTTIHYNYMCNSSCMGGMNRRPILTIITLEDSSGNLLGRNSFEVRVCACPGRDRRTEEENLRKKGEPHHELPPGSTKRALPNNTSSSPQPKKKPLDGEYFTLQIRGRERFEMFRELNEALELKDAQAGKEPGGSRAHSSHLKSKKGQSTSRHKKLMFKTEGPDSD
# [6] = inducers of IRF3 signaling, differentiated THP-1 – cell-based, PMA-stimulated THP-1, luminescence (AID 1053176); details: PMA-differentiated THP-1, IRF3 reporter luminescence; stronger effect = higher value
# [7] = MELAS cybrid and Rieske KO viability enhancers – cell-based, MELAS cybrids, Rieske KO mouse fibroblasts, CellTiter-Glo, primary screen (AID 1508586;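 active = mean z-score across replicates of 1.96 or higher in either the MELAS or the Rieske mutant cell line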;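 also: z relative to plate mean and SD of compound and empty wells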); details: low glucose
# [8] = MELAS cybrid survival, CellTiter-Glo 48 h, stronger effect = higher value
# [9] = Rieske KO mouse fibroblast survival, CellTiter-Glo 72 h
Compound,liver cell % of control [1] [%],parasite % of control [1],percent of negative control (+Dex) [2],z-score [2],z-score [3],z-score [4],EGFP object count [5],EGFP/DsRed ratio [5],fraction signal [6],"z-score [7, 8]","z-score [7, 9]"
c1ccc(Oc2ccc(Nc3ncc(-c4ccccc4)o3)cc2)cc1,103,102% (inactive),110% (inactive),1.91,0.1 (inactive),3.61 (inactive),4.5,0.122 (inactive),0.0065 (inactive),-0.198 (inactive),-0.417
CC(C)c1ccc(-c2cc(C3CNNC3c3ccccn3)ccn2)cc1 (stereo unspecified),100,117% (inactive),95.5% (inactive),0.855,0.505 (inactive),0.704 (inactive),2,0.021 (inactive),-0.0085 (inactive),0.0399 (inactive),-0.129
Nc1nccc(-c2c(-c3ccc(F)cc3)nn3cc(C(F)(F)F)ccc23)n1,111,130% (inactive),107% (inactive),1.32,-0.745 (inactive),-0.016 (inactive),5.5,0.148 (inactive),-0.0075 (inactive),-0.218 (inactive),-0.148
CN(c1ccc(NC(=O)Nc2c(Cl)cccc2Cl)cc1)c1ccnc(Nc2cccc(CS(C)(=O)=O)c2)n1,108,130% (inactive),134% (inactive),3.88,0.545 (inactive),5.36 (inactive),4,0.171 (inactive),0.005 (inactive),-0.649 (inactive),-0.476
O=C(Nc1ccc(Oc2ccc3nc(NC(=O)c4ccccc4)[nH]c3c2)cc1)Nc1cc(C(F)(F)F)ccc1F,151,113% (inactive),102% (inactive),0.635,-0.485 (inactive),-1.71 (inactive),2.5,0.0378 (inactive),-0.006 (inactive),8.17 (active),1.84
COc1cccc(-n2ncc3c(N/N=C/c4cccc(F)c4)ncnc32)c1,106,81% (inactive),93.5% (inactive),0.615,-0.05 (inactive),-0.183 (inactive),5,0.0775 (inactive),0.0035 (inactive),1.45 (inactive),-0.242
CNC(=O)c1cncc(/C=C/c2ccccc2Cl)c1,165,16.8% (inactive),109% (inactive),0.82,-0.36 (inactive),1.43 (inactive),6.5,0.185 (inactive),0.0005 (inactive),1.56 (inactive),-0.00226
CS(=O)(=O)CCNCc1ccc(-c2ccc3ncnc(Nc4ccc(OCc5cccc(C(F)(F)F)c5)cc4)c3c2)o1,91.4,126% (inactive),85% (inactive),-0.68,-0.1 (inactive),0.289 (inactive),4.5,0.109 (inactive),0.018 (inactive),0.798 (inactive),-0.393
CCc1cccc(NC(=O)Nc2ccc(Oc3ccc4nc(NC(=O)OC)[nH]c4c3)cc2)c1,93.1,128% (inactive),106% (inactive),0.55,-0.175 (inactive),0.13 (inactive),106,1.83 (active),-0.002 (inactive),-0.411 (inactive),-0.621
CN(C)CCCNc1nccc(-c2c(-c3ccc(F)cc3)nn3cc(C(F)(F)F)ccc23)n1,98.2,96.1% (inactive),93.5% (inactive),0.05,0.5 (inactive),2.64 (inactive),4,0.104 (inactive),-0.008 (inactive),0.443 (inactive),-0.332
C[C@@H](Oc1cc(-n2cnc3ccc(OC[C@@H](O)CO)cc32)sc1C(N)=O)c1ccccc1Cl,94.6,81.9% (inactive),90% (inactive),-0.93,0.155 (inactive),-1.41 (inactive),5,0.0656 (inactive),-0.0045 (inactive),-0.759 (inactive),0.965
CN(c1ccc(NC(=O)Nc2ccc(OC(F)(F)F)cc2)cc1)c1ccnc(Nc2cccc(S(N)(=O)=O)c2)n1,58.3,13.1% (inactive),81.5% (inactive),-0.645,1.04 (inactive),-1.34 (inactive),7.5,0.0983 (inactive),-0.001 (inactive),-1.15 (inactive),0.249
COc1cc2ncn(-c3cc(OCc4ccccc4C(F)(F)F)c(C(C)=O)s3)c2cc1OC,97.8,91.8% (inactive),82.5% (inactive),-0.63,-0.4 (inactive),-0.463 (inactive),5,0.118 (inactive),0.002 (inactive),-0.657 (inactive),0.0101
c1ccc(Nc2ncc(-c3ccccc3)o2)cc1,98.7,93.5% (inactive),246% (active),11.2,-1.27 (inactive),0.128 (inactive),5,0.0918 (inactive),-0.011 (inactive),1.22 (inactive),-0.446
Fc1cccc(COc2ccc(Nc3ncnc4sc(-c5cccs5)cc34)cc2Cl)c1,71.8,60.1% (inactive),92% (inactive),0.005,0.99 (inactive),-0.373 (inactive),5,0.0533 (inactive),-0.0045 (inactive),-0.00271 (inactive),-0.496
CCN1CCC(CC(=O)Nc2n[nH]c3nc(-c4cccs4)c(Br)cc23)CC1,76.8,72.5% (inactive),88% (inactive),-0.195,0.735 (inactive),-0.532 (inactive),8.5,0.138 (inactive),0.006 (inactive),0.148 (inactive),-0.143
c1ccc(COc2ccc(Nc3ncnc4ccc(-c5ccco5)cc34)cc2)cc1,99,71.7% (inactive),106% (inactive),1.01,0.34 (inactive),-1.14 (inactive),3,0.073 (inactive),0.006 (inactive),-0.351 (inactive),-0.356
c1cnn2ncc(-c3ccnc(NCCCN4CCOCC4)n3)c2c1,91.2,426% (inactive),57% (inactive),-4.11,0.63 (inactive),-1.59 (inactive),1.5,0.248 (inactive),-0.004 (inactive),-0.792 (inactive),-0.375
FC(F)(F)c1cccc(Nc2nccc(-c3cnn4nc(-c5ccccc5)ccc34)n2)c1,97.2,79.6% (inactive),86.5% (inactive),-0.085,1.3 (inactive),-0.793 (inactive),4.5,0.154 (inactive),-0.0005 (inactive),1.22 (inactive),-0.183
CCCN1CCCC(c2ccc(Nc3nc(Nc4cc(F)ccc4C(N)=O)c4cc[nH]c4n3)c(OC)c2)C1 (stereo unspecified),71,101% (inactive),73.5% (inactive),-2.44,1.62 (inactive),-0.56 (inactive),50.5,0.576 (inactive),-0.003 (inactive),-0.991,4.23
N#Cc1ccc2c(-c3ccnc(NC4CC4)n3)c(-c3ccc(F)cc3)nn2c1,122,87.3% (inactive),106% (inactive),0.525,-0.52 (inactive),2.06 (inactive),0.5,0.00284 (inactive),0 (inactive),-0.69 (inactive),-0.125
N#Cc1ccc(Oc2nccc(-c3c(-c4ccc(F)cc4)ncn3C3CCNCC3)n2)cc1,76.8,142% (inactive),90.5% (inactive),0.29,0.255 (inactive),-0.275 (inactive),1,0.00276 (inactive),-0.0025 (inactive),-0.193 (inactive),-0.456
Nc1nc(-c2ccc3c(c2)/C(=C\c2cc(Br)c(O)c(Br)c2)C(=O)N3)cs1,70.8,79.2% (inactive),86.5% (inactive),-0.23,0.35 (inactive),2.85 (inactive),5.5,0.264 (inactive),-0.002 (inactive),-0.944 (inactive),-0.14
N#Cc1cccc(Nc2nccc(-c3cnn4ncccc34)n2)c1,128,19.1% (inactive),2% (active),-9.25,0.415 (inactive),-1.79 (inactive),1,0.00226 (inactive),-0.013 (inactive),0.321 (inactive),1.44
Nc1nccc(-c2c(-c3ccc(F)cc3)ncn2C2CCC(O)CC2)n1 (stereo unspecified),93,24.7% (inactive),110% (inactive),1.26,0.765 (inactive),2.25 (inactive),2,0.124 (inactive),-0.0025 (inactive),-1.17 (inactive),-0.368
c1ccc(-c2nc3n(c2-c2ccc4c(c2)OCO4)CCC3)nc1,103,16.7% (inactive),102% (inactive),0.295,1.04 (inactive),4.3 (inactive),6,0.172 (inactive),-0.003 (inactive),-1.04 (inactive),0.741
